Yeast superoxide: lowers age-related superoxide in aged yeast cells; S. cerevisiae aged cells, superoxide DHE fluorescence; active compounds read low; AID 2690; superoxide response (% of plate mean), % at 10 µM; hit rate 0.18% among 330,000;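 active = superoxide response under a set limit, about three screen SD below normal, cut at about 65% in these data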;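 note: yeast aged for seven days with compound at 30 °C before DHE staining; 100% = average MFI of all compound-treated wells on the plate with controls excluded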
ALR H2O2 inh: blocks human ALR sulfhydryl oxidase activity | P55789 | purified ALR, DTT oxidation, H2O2 HRP-luminol luminescence | AID 485317 | hit rate 3.8% among 290,000 | inhibition, % (no concentration beside the values);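 active = mean replicate inhibition above about 79%, with every replicate also reaching it, limit read from the data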
PfM18AAP inh: PfM18AAP enzyme inhibition; recombinant PfM18AAP, H-Glu-NHMec fluorogenic cleavage; inhibition, % at 7.35 µM; hit rate 1.2% among 290,000; AID 1822;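 active = inhibition above the campaign mean inhibition over all tested compounds plus 3 SD, cut at about 28% in these data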;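 note: 0% = plate median of test compound wells and 100% = 2 mM ZnCl2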
APOBEC3A inh: human APOBEC3A DNA deaminase inhibition; P31941; recombinant A3A, FAM/TAMRA ssDNA deamination fluorescence; inhibition, % at 20 µM; hit rate 0.41% among 330,000; AID 493011;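 active = at least 40% inhibition at 20 µM here, with at most 30% in a related deaminase screen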;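 note: plate controls were A3A with DMSO for no effect and wells lacking A3A enzyme for full effect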
APOBEC3G inh: APOBEC3G (human) deaminase inhibition | recombinant A3G, ssDNA deamination FAM/TAMRA fluorescence | inhibition, % at 20 µM | hit rate 0.28% among 330,000;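 active = inhibition of at least 40% at 20 µM, with no more than 30% in the related APOBEC3A deaminase screen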;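 note: plate controls were DMSO wells with A3G for no effect and wells lacking A3G enzyme for full effect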
CendR NRP1 mod: alters CendR peptide binding to human NRP-1; hit rate 0.85% among 360,000; FAM-RPARPAR peptide binding to NRP-1, fluorescence polarization; inhibition, % at 25 µM; O14786;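 active = inhibition or corrected inhibition above about 18%, plus a signal ratio from 0.5 to 1.5, limit read from the data, passing the limit was not always enough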
An asterisk follows results filed as active; ? = inconclusive; / = not tested or not shown. The list is not random: actives were taken first. Their share in the collection is about 5.2%.

SMILES	Yeast superoxide	ALR H2O2 inh	PfM18AAP inh	APOBEC3A inh	APOBEC3G inh	CendR NRP1 mod
Cc1cccc(NS(=O)(=O)c2ccc(NS(=O)(=O)c3cccs3)cc2)c1	102	5	-4	-3	-10	-14
CC(NC(=O)C(=O)N1CCOCC1)C(c1cccs1)N1CCN(c2ccc(F)cc2)CC1 (stereo not drawn)	97	98*	7	-1	4	0
COc1ccc(-c2nc(N)n(C(=O)Cc3ccccc3)n2)cc1	88	-2	-7	1	0	-2
CCOc1ccccc1NC(=O)CSc1nnc(-c2ccccn2)n1Cc1ccco1	98	19	-24	1	-2	-8
Clc1ccc2nc(-c3ccc(Br)s3)cn2c1	78	-3	-3	-2	-6	-3
c1ccc(-n2nnnc2NCCCN2CCOCC2)cc1	95	/	-12	-8	-8	30*
CC(C)CC(=O)N1CCN(c2ccc([N+](=O)[O-])cc2Cl)CC1	109	4	-3	7	-7	-10
CCOc1cc(/C=N/Nc2nnc(C)n2N)ccc1O	102	99*	25	-1	-4	1
CCn1nnnc1SCC(=O)Nc1nc(C)c(C)s1	97	1	1	-1	-4	-7
Clc1ccc(-c2nc3cnccn3c2Nc2ccc3c(c2)OCO3)cc1	111	98*	31*	-3	-7	17
Cn1nnnc1SCc1ccc(C(=O)Nc2nccs2)cc1	97	99*	3	6	0	5
CCOc1cc(/C=N\n2nnnc2N)ccc1O	118	99*	4	-3	-7	3
CC(C)(C)c1csc(NC(=O)c2c(F)c(F)c(F)c(F)c2F)n1	103	98*	4	-8	-6	0
CC(C)c1ccc(S(=O)(=O)N2CCN(C(=O)CN3C(=O)c4ccccc4C3=O)CC2)cc1	117	-1	/	20	-8	30*
Cc1cc(C)c(NC(=O)CSc2cccc[n+]2[O-])c(C)c1	93	-5	/	-5	-10	2
O=C(O)c1ccc(N/N=C/c2ccc3c(c2)OCO3)cc1	92	99*	13	-1	-3	-5
Cc1ccc(C=Nc2ccc(N(C)C)cc2)o1	83	98*	13	3	4	3
COc1cc(/C=C2/C(=O)NN(c3ccc(F)cc3)C2=O)cc(Cl)c1O	103	?	13	0	-3	-99
COC(=O)c1ccc(COC(=O)C2CC(O)CN2S(=O)(=O)c2ccc([N+](=O)[O-])cc2)cc1 (stereo not drawn)	125	-17	/	1	-6	4
CCc1nc(OCC(=O)c2ccccc2)c(C#N)c2c1COC(C)(C)C2	106	-3	10	4	-1	19*
O=S(=O)(c1cccs1)N1CCCCC1	/	/	/	/	/	35*
COc1ccccc1Oc1coc2c(CN3CCOCC3)c(O)ccc2c1=O	95	-1	2	-3	-2	9
COc1ccc(CCNC(=O)CSc2nnc(-c3ccccc3)c3ccccc23)cc1OC	98	96*	-2	2	-7	-7
Cc1ccc(NC(=O)CSc2nnc(C)c(=O)[nH]2)cc1C	93	95*	7	-2	-6	3
Cc1cc(C(=O)NP(=O)(N2CCOCC2)N2CCOCC2)c(C)n1-c1ccc(N(C)C)cc1	104	93*	23	0	-1	-9
SMILES	Yeast superoxide	ALR H2O2 inh	PfM18AAP inh	APOBEC3A inh	APOBEC3G inh	CendR NRP1 mod
COc1ccc(-n2c(Cc3cccn3C)nnc2SCC(=O)Nc2ccccc2C)cc1	113	7	-10	-1	-1	5
O=C(NCCN1CCOCC1)c1ccc2c(c1)N(Cc1ccccc1)C(=O)CS2	102	-2	-17	0	-5	14
O=C(Cc1ccc(F)cc1)N[C@@H]1c2ccccc2CC[C@@H]1O	98	/	/	-1	2	3
COC(=O)c1c(NC(=O)CN(c2ccccc2)S(C)(=O)=O)sc2c1CCCC2	99	-34	-3	-1	1	27*
CN(C)/C=C1\N=C(c2cccs2)OC1=O	90	93*	-3	-2	-1	4
CN1CCN(NC(=O)CN2C(=O)/C(=C/c3ccccc3Cl)SC2=S)CC1	104	99*	10	0	-2	-16
CCOC(=O)C1CCN(C(=O)c2ccc3c(Cl)c4c(nc3c2)CCCC4)CC1	113	95*	4	-2	-6	12
CCn1cc(C(=O)N2CCN(c3cccc(Cl)c3)CC2)c2cc(OC)c(OC)cc2c1=O	89	3	-8	-1	-3	-3
CCc1ccc(NC(=S)N2CCN(C)CC2)cc1	99	-11	1	2	-5	21*
CC1(c2ccc(O)cc2)NC(=O)N(c2ccccc2)N1 (stereo not drawn)	78	98*	12	-3	-6	5
COc1cc(NC(=O)Nc2ccc3c(c2)OCO3)cc(OC)c1OC	102	-10	0	0	-3	-12
CCOC(=O)c1csc(NC(=O)CSc2nnnn2-c2ccc(OC)cc2)n1	87	-3	-4	-4	-1	7
CC1(C)CC2(CC(C)(C(=O)CSc3nc4ccccc4s3)OC2=O)C(=O)O1 (stereo not drawn)	122	91*	-7	1	-6	-1
C=CCC1(CC=C)CCCN1C(=O)CC1C(=O)NCCN1Cc1ccc(OC)c(OC)c1 (stereo not drawn)	120	-2	1	-2	-11	1
CCOC(=O)N1CCC(Nc2cccc(SC)c2)CC1	94	97*	14	-2	-2	-2
Nc1nnc(CCCCCCCCCCc2nnc(N)s2)s1	80	-5	-1	2	-4	11
COc1ccccc1NC(=O)c1c[nH]c2ccccc12	101	-9	-2	15	-8	2
Cc1nnc(SCc2ccc([N+](=O)[O-])cc2)[nH]c1=O	98	15	1	-3	-4	-2
COc1cc(OC)c2c(-c3cccc(-c4ccc(C(F)(F)F)cc4)c3)cc(=O)oc2c1	89	/	/	2	-1	10
N#Cc1ccsc1NC(=O)CSc1ncn[nH]1	96	-3	27	4	-1	3
CCc1ccc(NC(=O)C2=CC(c3ccc(OC)c(OC)c3)=NS(=O)(=O)N2C)cc1	101	-8	8	-1	0	-8
CCOC(=O)C1=C(c2ccccc2)NC(=O)NC1c1ccc(O)c(OCC)c1 (stereo not drawn)	97	19	6	-3	-11	3
CCOc1ccc(N2C(=O)CC(N3CCN(c4ccc(Cl)cc4)CC3)C2=O)cc1 (stereo not drawn)	105	2	-10	-3	34	22*
O=c1c([N+](=O)[O-])c(O)c2ccccc2n1Cc1ccccc1	91	99*	11	2	-10	2
CO/N=C/c1ccc(N2CCCC2)c([N+](=O)[O-])c1	91	/	-1	10	7	1
C/C(=N\Nc1ccc(C(=O)O)cc1)c1ccc2c(c1)Nc1ccccc1S2	90	100*	28	10	-3	-34
CC(NS(C)(=O)=O)C(c1cccs1)N1CCN(c2ccc(F)cc2)CC1 (stereo not drawn)	105	98*	-6	-1	-4	7
CN(CCCNC(=O)CCC(=O)N1CCOc2ccc(Cl)cc21)Cc1ccccc1	86	93*	-2	-3	-15	4
CN(C)S(=O)(=O)N1CCN(c2ccc([N+](=O)[O-])c(N3CCOCC3)c2)CC1	122	-34	1	-1	-2	9
